HT1080 IDH1KD tx: kills HT-1080 cells with IDH1 knockdown; HT-1080 IDH1 knockdown viability, ATP luminescence, 48 h; Potency, µM (series often up to 46.1 µM), most hits filed as cytotoxic; hit rate 2% among 360,000; AID 686971
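Using the IDH1-knockdown HT-1080 line run in the same batch and compound series as the NT line, viability after 48 h at 37 °C was determined by CellTiter-Glo luminescence and expressed as % activity.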
HepG2 viability: counter-screen for TGF-b inhibitors: cytotoxicity in HepG2 cells | HepG2 CAGA-GFP viability, ATP luminescence, 18 h | hit rate 0.76% among 410,000 | Potency, µM (highest dose often 46.1 µM), most hits filed as cytotoxic
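CellTiter-Glo luminescence gave cytotoxicity after 18 hours at 37 degrees C. The cells were HepG2 CAGA-GFP in 1% FBS DMEM, stimulated with 500 pg/mL TGF-beta after compound addition. %Activity was normalised to no-cell wells (complete cell-killing) and DMSO (no toxicity), and curves were fitted and classified.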
TGFb inhibitor: inhibitors of TGF-b signaling; HepG2 CAGA-GFP TGF-b/SMAD3 reporter, GFP fluorescence, 18 h; TGF-beta stimulated, 500 pg/mL final; Potency, µM (top dose mostly 46.1 µM), actives largely listed as inhibitors; hit rate 1.2% among 410,000; AID 588855; further: nearly all actives have a fitted effect of over 65% in size
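TGF-beta reporter screen: HEPG2 CAGA-GFP, 1% FBS, 500 pg/mL TGF-beta final, 18 h; per-cell GFP summed per well; curves fitted and categorized by class.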
KB-3-1 tox: KB-3-1 parental cell cytotoxicity; hit rate 1.4% among 400,000; KB-3-1 viability, CellTiter-Glo ATP luminescence, 72 h; Potency, µM (doses to about 46.1 µM), actives largely listed as cytotoxic; further: nearly all actives have a fitted effect of over 60% in size
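KB-3-1 parental drug-naive adenocarcinoma cells in DMEM/10% FBS, incubated 72 h at 37 C with pin-transferred compounds across a concentration series. Viability by CellTiter-Glo luminescence; concentration-response curves fitted after normalization.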
HT1080-NT tox: kills 2HG-producing HT-1080-NT fibrosarcoma cells | HT-1080-NT fibrosarcoma viability, CellTiter-Glo ATP luminescence, 48 h | Potency, µM (titrated, usually from 46.1 µM), most hits filed as cytotoxic | hit rate 1.6% among 360,000 | AID 686970;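 further: NT is the 2HG producing partner of a matched IDH1 knockdown line; nearly all actives have a fitted effect of over 55% in size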
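Compounds were tested in concentration-response format on HT-1080-NT cells for 48 hours at 37 degrees C. Cell viability came from CellTiter-Glo luminescence; curves were classified by r2, response magnitude and activity.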
KB-V1 MDR tox: KB-V1 MDR subline cytotoxicity | KB-V1 MDR cells viability, CellTiter-Glo, 72 h | Potency, µM (doses to about 46.1 µM), hits mostly cytotoxic | hit rate 3.4% among 400,000 | AID 1347076; further: nearly all actives have a fitted effect of over 60% in size
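Compound-treated KB-V1 multidrug-resistant cells, 72 h, 37 degrees C; viability by CellTiter-Glo. Fitted qHTS curves give the values.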
Of the large screens only hits and unclear results are named; the others gave an inactive call. Shown are actives, neighbours in structure and some others; about 6.6% of the full set was active somewhere. The call rests on the fitted dose curve; in most records, active means well fitted curve in the direction sought with a large enough effect; inconclusive means small, poorly fitted or top-dose-only effect, or another doubt; inactive means no such curve, though single readings can be large; an effect the other way counts as inactive or inconclusive.

Cc1ccc(-c2c(CN3CCN(c4cc(Cl)ccc4C)CC3)csc2C)cc1	TGFb inhibitor inconclusive (no result: HT1080 IDH1KD tx, KB-3-1 tox, HT1080-NT tox, KB-V1 MDR tox)
COCCCN(C(=S)Nc1cc(Cl)cc(Cl)c1)C(C)c1ccccn1 (centres undefined)	HepG2 viability 16µM, TGFb inhibitor inconclusive, HT1080-NT tox inconclusive, KB-V1 MDR tox inconclusive
COc1ccc(-c2cnc3c(NC=O)cc(-c4ccccc4)cn23)cc1OC	HT1080 IDH1KD tx inconclusive, KB-3-1 tox 1.2µM, HT1080-NT tox inconclusive, KB-V1 MDR tox 1.6µM
CN(C)CCNC(=O)c1cccc(NS(=O)(=O)c2ccc(Cl)c(Cl)c2)c1	none
CC(C)[n+]1ccn(C2=C([O-])c3ccccc3C(=O)/C2=N\S(=O)(=O)c2ccccc2)c1	HT1080 IDH1KD tx 23µM, TGFb inhibitor 20µM, KB-3-1 tox inconclusive, HT1080-NT tox 23µM
C=CCN(c1ccccc1OC)S(=O)(=O)c1cccc(C(=O)OC2CCOC2=O)c1 (centres undefined)	none
Cn1nc(C(F)(F)F)c(-c2ccc(Br)cc2)c1NC(=O)Nc1ccc(F)cc1F	HT1080 IDH1KD tx 18.4µM, TGFb inhibitor inconclusive, KB-3-1 tox inconclusive, HT1080-NT tox inconclusive, KB-V1 MDR tox inconclusive
COc1ccc(NC(=S)NCCc2ccccc2OC)c(OC)c1	KB-3-1 tox inconclusive, KB-V1 MDR tox 21µM
COc1ccc(/C=N/NC(=O)c2cccnc2)cc1COc1ccc(NC(C)=O)cc1	HT1080 IDH1KD tx inconclusive, HT1080-NT tox inconclusive, KB-V1 MDR tox inconclusive
Cc1cc(C)c(C(=O)c2ccc(C(=O)N(C(C)C)C(C)C)cc2)c(C)c1	HT1080 IDH1KD tx inconclusive, KB-3-1 tox inconclusive, HT1080-NT tox inconclusive, KB-V1 MDR tox 16µM
COc1cccc(N2CCN(c3c(C#N)c(C(F)(F)F)nn3C)CC2)c1	KB-V1 MDR tox 13µM
Cc1nc(NC(=O)c2ccccc2)sc1C	HepG2 viability 16µM
O=C(Nc1ccc(S(=O)(=O)Nc2ccc(F)cc2)cc1)c1ccc(CN2CCOCC2)cc1	HT1080 IDH1KD tx inconclusive, KB-3-1 tox 3.66µM, KB-V1 MDR tox inconclusive
CCCSCCCNC(=O)CN1C(=O)CCn2nc(-c3cn(C)c4ccccc34)cc21	none (no result: HT1080 IDH1KD tx, HT1080-NT tox)
Cc1ccc(NC(=O)C2=CCN(S(=O)(=O)c3ccc(F)cc3)CC2)cc1	none
COC(=O)c1ccc(COc2ccccc2/C=C(\C#N)C(=O)Nc2c(C)cccc2C)cc1	HT1080 IDH1KD tx 18µM, TGFb inhibitor inconclusive, KB-3-1 tox inconclusive, HT1080-NT tox 18µM, KB-V1 MDR tox inconclusive
Cc1ccc(CN2CCN(CC(=O)NCCCN3CCN(c4ccc(F)cc4)CC3)C2=O)cc1	HT1080 IDH1KD tx inconclusive, KB-3-1 tox 16µM
COc1ccc(CC(=O)Nc2cc(-c3nc4cccnc4s3)ccc2C)cc1	TGFb inhibitor inconclusive (no result: HT1080 IDH1KD tx, HT1080-NT tox)
COc1ccccc1CNC(=O)c1ccc(-c2nc(CS(=O)c3ccc(C)cc3)c(C)o2)cc1 (centres undefined)	none (no result: HT1080 IDH1KD tx, HT1080-NT tox)
COc1ccc(OC)c(NC(=O)c2nnn(CC(=O)Nc3ccc(C(C)C)cc3)c2N)c1	TGFb inhibitor inconclusive (no result: HT1080 IDH1KD tx, KB-3-1 tox, HT1080-NT tox, KB-V1 MDR tox)
COc1ccc(NC(=O)c2oc3ccccc3c2NC(=O)C23CC4CC(CC(C4)C2)C3)c(OC)c1	KB-3-1 tox 23.1µM (no result: HT1080 IDH1KD tx, HT1080-NT tox)
Cc1ccc(-c2onc(C)c2C)cc1S(=O)(=O)NCc1ccco1	none (no result: HT1080 IDH1KD tx, KB-3-1 tox, HT1080-NT tox, KB-V1 MDR tox)
O=S(=O)(c1ccc2ncsc2c1)N1CCN(c2nc(-c3cccs3)nc3ccccc23)CC1	none (no result: HepG2 viability, TGFb inhibitor, KB-3-1 tox, KB-V1 MDR tox)
CN(C)c1ccc(-c2cc(NC=O)c3ncc(-c4ccc(F)c(Cl)c4)n3c2)cc1	HT1080 IDH1KD tx inconclusive, KB-3-1 tox inconclusive, HT1080-NT tox inconclusive
CCCC[C@@H]1Cc2[nH][nH]c(=O)c2[C@H](c2ccc3ccccc3c2)O1	HT1080 IDH1KD tx 23.1µM (no result: HepG2 viability, TGFb inhibitor)
CN(C)CCCN1C(=O)c2cccc3c([N+](=O)[O-])ccc(c23)C1=O	HT1080 IDH1KD tx 5.8µM, TGFb inhibitor inconclusive, KB-3-1 tox 23µM, HT1080-NT tox inconclusive, KB-V1 MDR tox inconclusive

Source: PubChem BioAssay (National Center for Advancing Translational Sciences (NCATS))
